From PubChem
Shn3 3UTR inh = Schnurri-3 reporter inhibition in Clone20 osteoblasts; inhibition, % at 12.5 µM; Clone20 osteoblast Shn3 3'UTR firefly luciferase, 24 h; AID 588674; hit rate 0.52% among 360,000;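 active = mean inhibition of at least 75% with every replicate also reaching 75%; inconclusive = mean inhibition at least 75% but some replicate below; inactive = mean inhibition below 75%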
LMP1 NFkB inh = Epstein-Barr LMP1 NF-kappaB reporter inhibition | LMP1-induced NF-kappaB luciferase reporter cells, luminescence | inhibition, % at 12.5 µM | hit rate 0.69% among 350,000; in the data active = inhibition above about 41%; inconclusive = no clear call, values can overlap the other calls
TROY NFkB inh = TROY signaling inhibition; hit rate 0.98% among 360,000; Q293 LMP1-TROYcd NF-kB luciferase reporter, 4 h; inhibition, % at 10 µM;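 active = compounds whose plate-normalised and pattern-corrected inhibition of the luciferase reporter signal at the single screening dose is 50% or more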
TRPM1 prom inh = reduces MITF-dependent TRPM1 promoter luciferase signal | SK-MEL-5 TRPM1 promoter luciferase, 24 h | hit rate 0.83% among 330,000 | inhibition, % at 12.5 µM;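 active = mean inhibition across replicates of 60% or more, whatever share of single replicates reaches that level; inconclusive = some that reach 60%, reason not given; inactive = mean inhibition across replicates below 60%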
HIF-2a inh = inhibitors of HIF-2a; 786-0 RCC cells HIF-2a reporter, luciferase luminescence, overnight; inhibition, % at 18.8 µM; hit rate 0.72% among 360,000;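 active = inhibition of the luminescence signal of 40% or more relative to plate controls, in a single-dose primary screen at 18.75 µM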
TWEAK-Fn14 inh = inhibitors of TWEAK-Fn14 interaction signaling. inhibition, % at 10 µM. AID 1159606. TWEAK-stimulated Fn14 reporter cells, luciferase luminescence, 8 h. hit rate 2% among 360,000; in the data active = inhibition above about 50%
Each line names hits and unclear results; the compound was inactive in the other large screens; ! = not active in a repeat. Hits are enriched below; roughly 3.4% of the tested compounds scored in any of these assays.

COc1ccc(C(=O)N2CCC(C(=O)Nc3ccc4c(c3)OCCO4)CC2)cc1	TWEAK-Fn14 inh 79.3
O=S1(=O)N=C(c2ccccc2)c2ccccc21	none
O=c1cc(-c2ccccc2O)nc(-c2ccccc2)[nH]1	TROY NFkB inh 57.5, TWEAK-Fn14 inh 52.7
COc1ccc(-c2ocnc2C(=O)NCc2nn(-c3ccccc3)nc2C)cc1	TWEAK-Fn14 inh 50.3
CCCCOC(=O)c1ccc(NC(=O)COC(=O)c2ccc3ncsc3c2)cc1	none
COCCn1c(SCC(=O)/C=C2\N(C)c3ccccc3C2(C)C)nnc1-c1ccncc1	Shn3 3UTR inh 89
CCCNC(=O)N(C)C[C@H]1Oc2ncc(Br)cc2C(=O)N([C@H](C)CO)C[C@H]1C	none (no result: TRPM1 prom inh)
COc1ccc(-c2csc3ncn(Cc4ccccc4)c(=O)c23)cc1	TWEAK-Fn14 inh 90.8 (no result: TRPM1 prom inh)
COc1ccc(N(C)C(=O)c2cc3c(s2)-c2ccc(Cl)cc2S(=O)(=O)C3)c(OC)c1	TWEAK-Fn14 inh 71
CS(=O)(=O)CCC(C(=O)Nc1ccc2c(c1)OCO2)N1Cc2ccccc2C1=O (centres undefined)	LMP1 NFkB inh 60.0
CCCCN(C)C(=S)Nc1ccc2nc(N3CCN(CC)CC3)cc(C)c2c1	TROY NFkB inh 61.7
Cc1cc2nc(-c3ccc(SCC(=O)Nc4ccc(S(=O)(=O)N5CCCC5)cc4)nc3)[nH]c2cc1C	none
Cc1ccccc1OC1(C)CCN(Cc2ccc(-c3ccccn3)cc2)C1 (centres undefined)	none (no result: LMP1 NFkB inh, TRPM1 prom inh)
CCN(CC)S(=O)(=O)c1ccc(N2CCOCC2)c(NC(=O)C2=COCCO2)c1	none
Cc1ccc2nc(-c3ccc(NC(=O)C(C)Sc4nncs4)cc3)sc2c1 (centres undefined)	TROY NFkB inh 72.9, TWEAK-Fn14 inh 88.8
O=C(Nc1nnc(-c2ccc3c(c2)CCCC3)o1)c1ccc(Cl)cc1Cl	none
COc1cc(C(=O)NNC(=O)c2ccccc2OCc2c(C)noc2C)cc(OC)c1OC	none
COC(=O)COc1ccc(S(=O)(=O)Nc2ccc3c(c2)OCCO3)cc1C	TROY NFkB inh 56, TWEAK-Fn14 inh 56
Cc1c(C(=O)Nc2ccc(F)c(F)c2)oc2ccc(S(=O)(=O)N3CCCCC3)cc12	TWEAK-Fn14 inh 81.2
O=C(Oc1c(CN2CCOCC2)cc(Cl)c2cccnc12)c1ccccc1	TRPM1 prom inh 64.1
CSc1ncccc1C(=O)OCC(=O)c1cc(C)n(CC2CCCO2)c1C (centres undefined)	TROY NFkB inh 61.8, TWEAK-Fn14 inh 75.6
CC(C)OCCCN1CN(S(=O)(=O)c2ccccc2)c2nc3ccccc3nc21	TWEAK-Fn14 inh 77 (no result: TROY NFkB inh)
CCOC(=O)N1CCC(NC(=O)c2ccc3c(c2)N(C)C(=O)/C(=C/c2cccc(OC)c2)S3)CC1	TROY NFkB inh 60.8, TWEAK-Fn14 inh 74.7
CC1=C(C(=O)OCc2ccc3c(c2)OCO3)C(c2ccc(O)c([N+](=O)[O-])c2)NC(=O)N1 (centres undefined)	TWEAK-Fn14 inh 71
C=CCN(C(=O)CSc1nc2ccsc2c(=O)n1Cc1ccc(C(=O)O)cc1)c1ccccc1	none (no result: TRPM1 prom inh)
CCOC(=O)Cc1ccc(Nc2nc(NCc3ccccc3)nc3ccsc23)cc1	TROY NFkB inh 57.3, TWEAK-Fn14 inh 93.1 (no result: LMP1 NFkB inh, TRPM1 prom inh)
COc1ccc(-c2nc3ccccc3s2)cc1	TROY NFkB inh 52, TWEAK-Fn14 inh 75
CC1CCN(C(=O)C(NS(=O)(=O)c2cccc3nsnc23)C(C)C)CC1 (centres undefined)	none
O=[N+]([O-])c1cccc(NC(=S)Nc2nc(-c3ccccc3Cl)cs2)c1	TWEAK-Fn14 inh 56.0
COCOCCn1cc(CN2CCS(=O)(=O)N(Cc3ccc(-c4ccc(Cl)c(Cl)c4)cc3)C(C(C)C)C2=O)nn1 (centres undefined)	Shn3 3UTR inh 90.8 (no result: TRPM1 prom inh)
CN1CCN(C(=O)C[C@@H]2C[C@H]3c4cc(NC(=O)c5cccnc5)ccc4O[C@H]3[C@H](CO)O2)CC1	none (no result: TRPM1 prom inh)
Cc1onc(-c2ccccc2)c1C(=O)NC1CCC(C)CC1 (centres undefined)	none
Oc1ccc(-c2n[nH]c(=S)n2-c2ccc3c(c2)OCCO3)c(O)c1	TWEAK-Fn14 inh 52
COc1ccccc1C(=O)Nc1nc2ccccc2[nH]1	Shn3 3UTR inh 91.4, LMP1 NFkB inh 88.0, TROY NFkB inh 88.9, TRPM1 prom inh 96.3, HIF-2a inh 93.4, TWEAK-Fn14 inh 106.6
O=C(Nc1ccc2oc(-c3ccncc3)nc2c1)c1cccs1	none
COc1ccc(N=Cc2c(O)[nH]c3ccccc23)cc1	none
COc1ccc(-c2c(-c3ccc(O)cc3O)n[nH]c2C(F)(F)F)cc1	none
CCOC(=O)c1sc(NC(=O)c2cc(-c3ccccc3C)nc3ccccc23)c(C#N)c1C	TROY NFkB inh 69, TWEAK-Fn14 inh 63
CC(=O)Nc1sc(C)c(C)c1C(=O)OCC(=O)N(CC(C)C)c1c(N)n(Cc2ccccc2)c(=O)[nH]c1=O	TRPM1 prom inh 103
CC(C)CN1CCN(CCCOC(=O)Nc2cccc3ccccc23)CC1C (centres undefined)	none
O=C(c1ccoc1)N1CCN(c2cc(-c3cccc(F)c3)nc3cc(-c4cccc(Cl)c4)nn23)CC1	Shn3 3UTR inh 91 (no result: TRPM1 prom inh)
CC(C)Oc1ccc(C(CCN)C2CCCCC2)cc1 (centres undefined)	TRPM1 prom inh 88
CC(C)c1ccc(NC(=O)Nc2nc(C(N)c3ccccc3)cs2)cc1 (centres undefined)	Shn3 3UTR inh 93 (no result: LMP1 NFkB inh, TRPM1 prom inh)
O=C(Cc1ccccc1)NNC1=NS(=O)(=O)c2ccccc21	TWEAK-Fn14 inh 53
CCCCOc1ccc(S(N)(=O)=O)cc1	none
CC[C@@H](C)[C@H](NC(=O)OC(C)(C)C)c1nnc(S(=O)(=O)Cc2cc(C)ccc2C)o1	Shn3 3UTR inh inconclusive, TROY NFkB inh 72.7
COc1cccc(/C=C2\SC(=S)N(CCC(=O)NCCc3ccc(O)cc3)C2=O)c1	LMP1 NFkB inh 41
CC(Nc1ncnc2sccc12)c1ccccc1 (centres undefined)	Shn3 3UTR inh 86.6, TWEAK-Fn14 inh 53.9
Cc1ccc(C(=O)OCC(=O)NNC(=O)COc2ccc(Cl)cc2)c(O)c1	none
COc1ccc2oc(-c3ccc(NC(=O)c4ccc(N5CCOCC5)c([N+](=O)[O-])c4)cc3)nc2c1	none
Cc1noc(C)c1CSCC(=O)Nc1nc2ccc(S(C)(=O)=O)cc2s1	none
COc1ccc(-c2c[n+]3c4n2CCCCC4=C(c2ccccc2)C3)cc1	TRPM1 prom inh 77.9
Cc1ccccc1-c1nnc(NC(=O)c2ccc(N3C(=O)CCC3=O)cc2)s1	none
Cc1cc(C)cc(N2C(=O)C=CC2=O)c1	Shn3 3UTR inh 94
COC(=O)c1ccc(N(CC(=O)NC2CCCCC2)C(=O)CNC(=O)c2ccco2)cc1	none
COc1ccc(C(=O)c2coc3ccc(OC(C)=O)cc23)cc1	TWEAK-Fn14 inh 56.8
Cc1ccc(NS(=O)(=O)c2cccc(C(=O)N/N=C/c3c(C)nn(-c4ccccc4)c3N3CCCC3)c2)c(C)c1	TWEAK-Fn14 inh 57.0
Cc1noc(NS(=O)(=O)c2ccc(NC(=O)c3cccc(S(=O)(=O)Nc4ccccc4F)c3)cc2)c1C	none
COc1cc(/C=N/NC(=O)COc2ccc(Cl)cc2)ccc1OS(=O)(=O)c1ccc(C)cc1	none
